Data taken from PubChem BioAssay (NCI).
This is part of a sample that, as a whole, favours compounds with a hit. Of some 83,000 tested, about 20% had one in any assay.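 Note: values are percent growth. 100 is the growth of untreated cells, values between 100 and 0 indicate rising inhibition; between -100 and 0 indicates cell death.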 A number with no mark means an inactive call. Active and inactive are the calls of the source. How the source made its calls: active means growth percent below 10; inactive means the rest.

Legend:
Assay in all cases: NCI-60 one-dose screen, 48 h (100 = growth as untreated, 0 = no growth, -100 = all killed)
NCI-H23 lung = details: 10 µM unless noted
DU-145 prostate = details: 10 µM unless noted
MDA-MB-231 breast = details: 10 µM unless noted
SF-268 CNS = details: 10 µM unless noted
SF-539 CNS = details: 10 µM unless noted
M14 melanoma = details: 10 µM unless noted
HCT-15 colon = details: 10 µM
HT29 colon = details: 10 µM unless noted
SNB-75 CNS = details: 10 µM unless noted
PC-3 prostate = details: 10 µM unless noted
UACC-62 melanoma = details: 10 µM unless noted
SK-MEL-28 melanoma = details: 10 µM unless noted
SN12C renal = details: 10 µM unless noted
ACHN renal = details: 10 µM unless noted
OVCAR-8 ovarian = details: 10 µM unless noted
OVCAR-5 ovarian = details: 10 µM unless noted
NCI/ADR-RES ovarian = details: 10 µM unless noted
MDA-MB-435 melanoma = details: 10 µM unless noted
HCT-116 colon = details: 10 µM unless noted
KM12 colon = details: 10 µM unless noted

SMILES	growth (NCI-H23 lung)	growth (DU-145 prostate)	growth (MDA-MB-231 breast)	growth (SF-268 CNS)	growth (SF-539 CNS)	growth (M14 melanoma)	growth (HCT-15 colon)	growth (HT29 colon)	growth (SNB-75 CNS)	growth (PC-3 prostate)	growth (UACC-62 melanoma)	growth (SK-MEL-28 melanoma)	growth (SN12C renal)	growth (ACHN renal)	growth (OVCAR-8 ovarian)	growth (OVCAR-5 ovarian)	growth (NCI/ADR-RES ovarian)	growth (MDA-MB-435 melanoma)	growth (HCT-116 colon)	growth (KM12 colon)
CCOC(=O)c1cnc(SCc2ccc(Cl)c(Cl)c2)nc1N1CC1	51.1%	66.7%	51.7%	74.9%	44.1%	41.8%	33.7%	31.2%	43.1%	51.2%	51.1%	88.5%	58.4%	44.1%	51.6%	82.9%	25.2%	10.5%	23.5%	50.5%
C[CH2][Pb]([CH2]C)([CH2]C)[O]C(=O)COc1ccccc1	-6.75% (active)	-6.43% (active)	20.1%	-10.1% (active)	-21.8% (active)	14.6%	12.4%	4.3% (active)	4.45% (active)	20.3%	25.3%	28.3%	8.52% (active)	11.5%	9.05% (active)	-5.58% (active)	2.79% (active)	-31.9% (active)	4.13% (active)	1.59% (active)
O=C(N/N=C/c1ccc(N(CCCl)CCCl)cc1)c1cc(=O)[nH]c(=O)[nH]1	79.7%	91.4%		95.2%	91.3%	103%	97.8%	101%	92.8%	89.2%		116%		94.2%	93.5%	134%	108%	116%	90.7%	111%
O=CN1N=C(c2ccccc2)CC1c1sc(N(CCCl)CCCl)nc1Cl (stereo not drawn)	87.5%	111%	77.8%	101%	109%	103%	92.8%	92.2%	72%	82.5%	67.5%	98.7%	96.1%	90.9%	91%	90.6%	93.6%	99.2%	89.4%	98.9%
O=C(Nc1ccc(S(=O)(=O)F)cc1)Oc1ccccc1	97.8%	103%	104%	102%	104%	110%	104%	102%	85.5%	93.4%	97.5%	99.2%	104%	106%	101%	102%	103%	99.9%	116%	102%
O=[N+]([O-])c1cc([N+](=O)[O-])c(Cl)c(Cl)c1Cl	43%	-27.2% (active)	22.3%		11.6%	-8.63% (active)	-49.1% (active)	-85.5% (active)	59.6%	57.1%	14.6%	65.9%	19.4%	-87.1% (active)	-41.1% (active)	65.6%	21.4%	19.3%	-53.9% (active)	37.4%
CNC(C)Cc1ccccc1 (stereo not drawn) (tested in a mixture with another compound)	99.2%	108%	120%	108%	99.7%	103%	101%	107%	100%	92.8%	107%	105%	104%	95.7%	113%	88.1%	104%	104%	100%	99.8%
COc1cc[c]([Hg][Cl])cc1	47%		46.2%	56.8%	85.2%	17%	-42.8% (active)	48.5%	50.5%	77.6%	12.5%	20.7%	-6.35% (active)	86.5%	69.8%	105%	86.2%	34.3%	48.4%	102%
CC(=O)O[C@H]1CCC2C3CCC4=C/C(=N/O)CCC4(C)C3CCC21C (stereo partly drawn)	90%	93.1%	110%	75.9%	87.6%	79.9%	72.3%	76%	96.4%	93.6%	91.4%	103%	103%	108%	99.3%	99.5%	70.8%	20.3%	75.3%	78%
CC(C)CCC1(CCO)C(=O)NC(=S)NC1=O	110%	107%	104%	95.1%	125%	103%	91.7%	99.3%	99.8%	87.8%	97.3%	116%	100%	103%	101%	99.5%	114%	104%	104%	104%
Nc1ccc([N+](=O)[O-])c2c1Oc1ccccc1O2	94.3%	93.1%	97%	107%	89.7%	106%	87.8%	103%	82.8%	101%	81.7%	116%	98%	108%	92.9%	88.1%	99.4%	106%	99.7%	99.8%
CCOCC1(CCc2ccccc2)C(=O)NC(=S)NC1=O	94%	109%	100%	102%	99.9%	105%	107%	108%	100%	104%	104%	117%	100%	108%	107%	107%	105%	108%	101%	110%
CNC(=O)Oc1ccccc1	107%	113%	110%	107%	107%	99.3%	102%	118%	80.7%	106%	102%	86.2%		105%	110%	101%	102%		106%	100%
c1ccc(-c2ccc3ccccc3[o+]2)cc1	84.4%	98.9%	65%	88.7%	101%	96.8%	107%	89.1%	80.5%	76.3%	73.1%	111%	90.2%	91.6%	96.6%	103%	92.5%	101%	95.7%	91.8%
NS(=O)(=O)c1nc[nH]c1[N+](=O)[O-]	99.8%	111%	102%	103%	100%	102%	101%	93.1%	92.1%	86.5%	102%	105%	102%	96.9%	105%	96.7%	102%	115%	104%	103%
O=C(NCCNC(=O)c1ccc([As](O)O)cc1)c1ccc([As](O)O)cc1	93%	103%	106%	103%	102%	99.1%	107%	112%	87.5%	94.6%	99.7%	111%	113%	106%	103%	114%	101%	104%	101%	99.8%
N#[N+]c1nc2nc(N)[nH]c(=O)c2[nH]1	103%	105%	107%	104%	101%	100%	97.9%	104%	92%	96.8%	97.7%	111%	99.9%	99.6%	100%	104%	101%	100%	96.8%	108%
